# Measurements published in article PMC5540273 (PLoS ONE, 2017).
# System: T1, RSK4(Kin.Dom.2-C-terminal)
# T1 construct: gene RPS6KA6
# Conditions: concentration: 1 μM, replicates: in singlicate; n = 1
# 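Also: KINOMEscan kinase panel screen.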
row,Compound,%Inh [%]
1,O=C(Nc1n[nH]c2nc(-c3ccco3)c(Br)cc12)C1CCN(Cc2ccccc2)C1.O=C(O)[C@H](O)[C@@H](O)C(=O)O (stereo not shown) [SB-742034],12
2,Cn1cnc2c(N)ncnc21 [SKF-97623],2
3,COc1ccc(Nc2nccc(-c3ccc(NC(=O)c4cc5cc(F)ccc5[nH]4)cc3)n2)cc1 [GSK1229496],6
4,CNC(=O)c1ccc(C)c(-n2c(C)cc(OCc3ccc(F)cc3F)c(Br)c2=O)c1,0
5,Nc1nccc(-c2c(-c3ccc(F)cc3)ncn2C2CCN(Cc3ccccc3)CC2)n1 [SB-219980],63
6,Cc1ccc(NC(=O)Nc2ccccc2)cc1-c1ccc(C(=O)Nc2ccncc2)cc1 [GSK1398471],6
7,Fc1ccc(-c2nc[nH]c2-c2ccncc2)cc1 [SB-217360],87
8,CC(C)c1cc(-c2ccc3c(N)n[nH]c3c2)nc(N)n1 [GSK2250882],17
9,Fc1ccc(-c2nc3n(c2-c2ccncc2)CCS3)cc1 [GI98581],88
10,CCc1ccc(-c2ccc3c(c2)-c2n[nH]cc2S(=O)(=O)N3C)cc1,20
11,COc1ccc(CSc2nnc(-c3ccc4c(c3)CCO4)o2)cc1,17
12,CSc1ccc(-c2nc3n(c2-c2ccncc2)CCC3)cc1 [SKF-105561],70
13,COc1cccc(NC(=O)Nc2ccc(C)c(-c3ccc(C(=O)Nc4ccncc4)cc3)c2)c1 [GSK1398474],22
14,O=c1cc(N2CCOCC2)nc2n(Cc3cccc(Cl)c3Cl)c3ccccc3n12 [GSK2299009],5
15,COC(=O)c1cccc(NC(=O)NC2CCN(c3ccnc(Nc4ccc(F)cc4)n3)C2)c1 (stereo not shown) [GSK1379725],0
16,O=C(Nc1n[nH]c2nc(-c3cccs3)c(Br)cc12)C1CC1 [SB-735297],20
17,CC(=O)c1c(C)c2cnc(Nc3ccc(N4CCNCC4)cn3)nc2n(C2CCCC2)c1=O,1
18,CN1c2ccc(-c3ccc(C(N)=O)cc3)cc2-c2[nH]ncc2S1(=O)=O,38
19,CNc1cc(-c2ccc3c(N)n[nH]c3c2)nc(N)n1 [GSK2224810],37

row,Compound,%Inh [%]
1,Cn1cncc1C(=O)NC1CCN(c2ccnc(Nc3ccc(F)cc3)n2)C1 (stereo not shown) [GSK1379717],15
2,Cn1cncc1-c1cc2c(Nc3ccc(OCc4ccccc4)cc3)ncnc2cn1 [GW281179],9
3,COc1ccc(-c2coc3ccc(-c4nnc(C)o4)cc23)cc1,15
4,Cc1ccc(NC(=O)Nc2ccc(Cl)cc2)cc1-c1ccc(C(=O)Nc2ccncc2)cc1 [GSK1398472],20
5,CC(=O)c1c(C)c2cnc(Nc3ccn(C)n3)nc2n(C2CCCC2)c1=O,0
6,COc1ccc(Nc2nccc(N3CCC(NC(=O)c4cc5ccccc5s4)C3)n2)cc1 (stereo not shown) [GSK1379738],0
7,Cc1nccc(-c2c(-c3ccc(F)cc3)ncn2CCCN2CCOCC2)n1.Cl [SB-282975],6
8,CC[C@@H]1CO[C@H](C(=O)Nc2ccccc2)CN1c1cc(-c2ccc3c(N)n[nH]c3c2)nc(NC)n1 [GSK2376236],7
9,NS(=O)(=O)c1cccc(N/C=C2\C(=O)Nc3ccc(S(=O)(=O)Cc4c(Cl)cccc4Cl)cc32)c1 [GSK398099],2
10,Nc1cccc(-c2ccc3c(N)n[nH]c3c2)n1 [GSK2192730],17
11,CCCCc1nn2ncccc2c1-c1ccnc(NC2CC2)n1 [GW684374],32
12,CNc1nc(-c2ccc3c(N)n[nH]c3c2)cc(N2C[C@@H](C(=O)NC3CCCCC3)OC[C@H]2C)n1 [GSK2375584],20
13,COc1cccc(C2=C(Nc3cc(Cl)c(O)c(Cl)c3)C(=O)NC2=O)c1 [SB-390767],0
14,COc1ccc(CSc2nnc(-c3ccc4ncsc4c3)o2)cc1C(F)(F)F,9
15,Cc1c(Cn2c(C)c(C)n3c(=O)cc(N4CCOCC4)nc23)cccc1C(F)(F)F [GSK2328680],5
16,CNc1nc(-c2ccc3c(N)n[nH]c3c2)cc(N2C[C@@H](C(=O)Nc3ccccc3)CC[C@H]2C)n1 [GSK2298859],23
17,Cc1ccccc1-c1cc(-c2c[nH]nc2-c2ccccn2)ccn1 [GW680061],22
18,COc1ccc(Nc2nccc(NCCNC(=O)Nc3cc(C)ccc3C)n2)cc1 [GSK1379899],0
